Experimental data reported in PubChem BioAssay AID463213 (Sanford-Burnham Center for Chemical Genomics, 2010).
About 4,100 (55%) of roughly 7,400 compounds were called active.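 The calls were made as follows: active = inhibition of yeast growth at or above a set limit in either of two repeat tests at 20 µM; inactive = the rest.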 The set was probably picked from earlier hits. Not all results are given here.

Assay: growth inhibitors of tim10-1 mutant yeast, confirmation, single concentration, luminescence, S. cerevisiae (AID 463213);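 also: tim10-1 mutant grown at permissive 25 °C to find synthetic lethal compounds; 0% = DMSO yeast wells and 100% = medium wells without yeast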
Settings: S. cerevisiae tim10-1 ts strain growth, BacTiter-Glo, 24 h; at 20 µM; stronger effect = higher value

inhibition, active:
Cc1[nH]c(=O)c(C(=O)/C=C/c2ccccc2)c2c1CCCC2 50.3%
CC(C)NC(=O)/C(C#N)=C\c1ccc(N(C)C)c(Br)c1 46.5%
CCOC(=O)Cc1csc(NC(=O)CSc2ccc(Br)cc2)n1 31.3%
O=C(/C(=C/c1cccc(Cl)c1)c1nc2ccccc2[nH]1)c1ccccc1 38.7%
Cc1ccc(Nc2nc(-c3ccc(O)cc3O)cs2)nc1 27.6%
N/C(=N\OC(=O)c1cc(-c2ccccc2)nc2ccccc12)c1ccncc1 70.7%
O=C(Oc1c(-c2ccco2)oc2ccccc2c1=O)c1cccnc1 42.6%
O=[N+]([O-])c1ccc(C=Nc2ccc(Cl)cc2Cl)s1 69.8%
O=C(c1ccc2nc(N3CCOCC3)sc2c1)N1CCN(c2ccc(Cl)cc2)CC1 41.5%
Cc1ccc(C(=O)/C=C/c2c(C)nn(-c3ccccc3)c2Cl)cc1 38%
O=C1Nc2ccc(Br)cc2/C1=N/N=C/C1=C(N2CCOCC2)C(=C\c2ccccc2)/CC1 59.5%
Cc1ccc(-c2csc(-c3c[nH]c4ccccc34)n2)cc1 50.9%
N/C(=N\OC(=O)CCC1CCCCC1)c1ccccn1 45.5%
Cc1cc(Nc2ccccc2)n(C(=O)c2ccc(N)cc2)n1 39.9%
O=C(NNc1c2ccccc2nc2ccccc12)c1cc2ccccc2cc1O 40.6%
CCOc1cccc(-c2nn3c(-c4ccccn4)nnc3s2)c1 39%
COc1ccc(S(=O)(=O)Nc2ccc(O)c(Sc3nc4ccccc4s3)c2)cc1 37%
Cc1[nH]n(C(N)=S)c(=O)c1N=Nc1ccc(Cl)cc1Cl 61.3%
Oc1c(CN2CCN(c3ccc(F)cc3)CC2)cc(Cl)c2cccnc12 32%
O=C(CC(O)(C(F)(F)F)C(F)(F)F)Nc1ccc(Cl)c(Cl)c1 88.2%
Nc1ccccc1Sc1ccc(C(F)(F)F)cc1[N+](=O)[O-] 61.2%
COc1ccc2c(c1)C(NS(=O)(=O)OCC(Cl)(Cl)Cl)CCC2 (centres undefined) 27.9%
COc1cc([N+](=O)[O-])ccc1NC(=O)COC(=O)CCOc1ccc(C)cc1 63.3%
CCc1nc(C)cn1S(=O)(=O)c1cc([N+](=O)[O-])ccc1Cl 47.8%
Cc1ccccc1NCC(=O)N/N=C\c1ccc([N+](=O)[O-])s1 44.2%
CCOC(=O)Cc1csc(SCC(=O)NC(C)C23CC4CC(CC(C4)C2)C3)n1 (centres undefined) 40.4%
Cc1oc2c(c1C(=O)N1CCOCC1)C(=O)c1ccccc1C2=O 27.7%
Cc1nc2sc(C(=O)c3ccccc3)c(N)c2c2c1CCCC2 37.9%
COC(C/C=C/C(=O)[C@@H](C)OCc1ccccc1)OC 43.7%
Cc1nn(Cc2ccc(Cl)c(Cl)c2)c(C)c1NC(=O)c1cc(C2CC2)on1 51.2%
COc1ccc(NCc2nnc(SCc3ccccc3)n2-c2ccc(OC)cc2)cc1 38.9%
Cc1ccoc1C(=O)Nc1cccc(Oc2ccccc2)c1 43.2%
CC(=O)/C(=N\Nc1ccc(Cl)cc1Cl)Sc1cccc2cccnc12 43%
O=S(=O)(Nc1ccc(O)c2ccccc12)c1ccc(OC(F)(F)F)cc1 32.2%
Oc1c(Cl)cc(Cl)c(Cl)c1Cc1c(O)c(Cl)cc(Cl)c1Cl 88.7%
O=C(CSC(=S)N1CCOCC1)c1cc(Br)cc(Br)c1O 46%
O=C1Oc2ccccc2C(=O)/C1=C/c1ccccc1O 55.9%
CC(NC(=S)Nc1ccccc1)C1COc2ccccc2O1 (centres undefined) 37.4%
FC(F)(F)Oc1ccc(NC(=S)NCc2ccccc2)cc1 47%

inhibition, inactive:
COc1ccccc1C1SCCN1C(=O)c1ccc([N+](=O)[O-])cc1 (centres undefined) 15.9%
Cc1ccc(OS(=O)Nc2cccc3nccnc23)cc1 (centres undefined) 25.4%
COc1cccc(-c2cc3nc4c(c(N5CCC6(CC5)OCCO6)n3n2)CCCC4)c1 -1.05%
O=c1c(-c2ccc3c(c2)OCCO3)c(C(F)(F)F)oc2cc(O)cc(O)c12 22.5%
Fc1ccc(N2CCN(Cc3cnc(Oc4ccc(Br)cc4)s3)CC2)cc1 28.4%
CCOC(=O)c1ccccc1N1C(=O)C2Sc3[nH]c(=O)sc3C(/C=C/c3ccccc3)C2C1=O (centres undefined) 15.4%
COc1ccc(OC)c2sc(NC(=O)C3COc4ccccc4O3)nc12 (centres undefined) 23.6%
CC1CCc2sc3nc(N4CCN(CCO)CC4)n4ncnc4c3c2C1 (centres undefined) 27.2%
C/C(=N\NC(=S)NCc1ccccc1)C1CCCCC1 26.9%
COc1ccc(N2CCN(C(=O)CCSCc3ccccc3F)CC2)cc1 16.8%
Cn1c(CCCOc2ccc(Cl)cc2Cl)n[nH]c1=S 17.5%
N#Cc1ccc(CSc2nnc(-c3ccccn3)n2-c2ccc(Cl)cc2)cc1 30.9%
Cc1ccc(C)c(N2CCN(C(=O)CCCCn3c(=O)[nH]c4ccccc4c3=O)CC2)c1 17.4%
COc1ccc(N2C(=O)CC(Sc3n[nH]c(-c4ccc(C)cc4)n3)C2=O)cc1 (centres undefined) 24.7%
COc1ccc(-c2cc(C3CCN(c4ncccc4[N+](=O)[O-])CC3)[nH]n2)cc1 30.2%
CCOC(=O)c1c(CN2CCOCC2)n(-c2ccccc2)c2ccc(O)cc12 22.6%
CC(C)c1cc(C(N)=O)c(NC(=O)c2cccc(COc3ccc(Br)cc3)c2)s1 26.9%
CCOC(=O)c1ccccc1CN1C(=O)c2ccccc2S1(=O)=O 17.6%
CCOC(=O)c1c(-c2ccccc2)oc2ccc(OCC(=O)NN)cc12 15.6%
FC(F)(F)c1cccc(NC(=S)Nc2cccc(Cl)c2)c1 21.2%
CNC(=O)c1csc(Cc2c(Cl)sc3ccc(Cl)cc23)n1 20.5%
CC(C)Cn1c(N)c(C(=O)NCc2cccs2)c2nc3ccccc3nc21 22.4%
Nc1ccc(-c2nnc(-c3ccc(-c4ccccc4)cc3)o2)cc1 25.1%
O=C(Nc1nnc(-c2ccccc2)o1)c1cc(-c2cccs2)nc2ccccc12 13.9%
Cc1ccccc1CC1(CO)CCCN(C(=O)c2cc(-c3ccccc3)no2)C1 (centres undefined) 21.1%
COc1ccc(NC(=S)N2N=CCC2c2ccccc2)cc1 (centres undefined) 16.2%
COc1ccc(NC(C)=O)cc1NC(=O)CN1CCN(C2c3ccccc3-c3ccccc32)CC1 15.5%
Clc1ccc(C2CC(c3cccs3)n3ncnc3N2)cc1Cl (centres undefined) 18%
Cc1ccc(-c2csc(NC(=O)C3=COCCO3)n2)cc1C 18.2%
Cc1[nH][nH]c(=O)c1C(c1ccc(-c2ccc(Cl)cc2)o1)c1c(C)[nH][nH]c1=O 29%
